Where “and” joins values, the source holds several entries; their conditions need not be identical. Equal values may be shown once. Records with an inconclusive call do not appear. Where a call stands in place of a potency, no number is given. Calls of active or inactive are those of the source. Unless noted, the call rests on the fitted dose curve; in most records, active means well fitted curve in the direction sought with a large enough effect; inconclusive means small, poorly fitted or top-dose-only effect, or another doubt; inactive means no such curve, though single readings can be large; an effect the other way counts as inactive or inconclusive.
Experiments:
[1] = Cell Viability - BJ (AID 421; calls by dose curve;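 further: potency means the concentration at half of the fitted maximal effect; cells exposed to compound for 40 hours at 37 °C before readout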); settings: BJ fibroblast viability, qHTS
Method in brief: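 Quantitative HTS: ATP depletion in BJ cells after 40 hr compound exposure in complete culture medium, detected with CellTiter-Glo; AC50 from standard Hill fits.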

[2] = Cell Viability - HepG2 (AID 433; calls by dose curve;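 further: potency means the concentration at half of the fitted maximal effect; potency for ATP loss meaning cytotoxicity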); settings: qHTS
Method in brief: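 HepG2 cells, 1500 per well, treated 40 hr at 37 °C in complete medium; viability from intracellular ATP by CellTiter-Glo luminescence. Normalized to DMSO and 100 uM tamoxifen; AC50 from Hill fit of qHTS concentration-response.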

[3] = Cell Viability - MRC5 (AID 434; calls by dose curve;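 further: potency means the concentration at half of the fitted maximal effect; potency reflects cytotoxicity seen as loss of intracellular ATP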); settings: MRC5 lung fibroblast viability, qHTS
Method in brief: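 ATP luminescence read-out (CellTiter-Glo, 20 min RT) after 40 hr, 37 °C compound exposure of 1500 MRC5 cells/well. Data normalized to DMSO (basal) and 100 uM tamoxifen (100% inhibition); AC50 from standard Hill equation.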

[4] = biological target: Mitogen-activated protein kinase 10 (Mus musculus) (UniProt Q61831); test: JNK3 AlphaScreen Assay (AID 530; active means well fitted curve in either direction with a large enough effect, not every such curve was filed as active;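 further: kinase came from lysate of stimulated human HepG2 cells; signal reports phosphorylation of biotinylated GST-cJun 1-79 at Ser73 with 10 µM ATP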); settings: JNK3 lysate, c-Jun phosphorylation; series mostly up to 57.1 µM
Method in brief: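 Activity was read by AlphaScreen after JNK3-containing HepG2 lysate (cytokine pre-activated) phosphorylated biotinylated GST-cJun with 10 uM ATP at room temperature. Phospho-Ser73 cJun antibody with Protein-A acceptor beads provided detection.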

[5] = Cell Viability - Renal Proximal Tubule (AID 545); settings: renal proximal tubule cells viability; at 91.7 µM (top of the series), primary cells of rat origin unless noted; further: nearly all actives have a fitted effect of over 40% in size
Method in brief: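 Rat renal proximal tubule primary cells, 1000/well, exposed to compounds for 40 hr at 37 °C in complete medium; cellular ATP read by CellTiter-Glo luminescence. AC50 from concentration-response fitted with standard Hill equation.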

[6] = Cell Viability - Mesenchymal (AID 546); settings: mesenchymal cells viability, qHTS; series mostly up to 91.7 µM;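 further: cells exposed to compound for 40 hours before reading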
Method in brief: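 Human renal mesenchymal cells (glomerulus-derived), 1000 cells/well, 5 hr 37 °C pre-incubation; compound 40 hr, 37 °C; CellTiter-Glo, 20 min RT; luminescence; AC50 via Hill equation.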

[7] = Cellular Toxicity (caspase-3) Jurkat (AID 655); settings: Jurkat caspase-3 activation, luminescence, DMSO = 0%, tamoxifen = 100%; at 92.2 µM (top of the series);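 further: cells exposed to compound for 16 h at 37 °C before reading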
Method in brief: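 Jurkat cells (5000/well) in complete medium exposed 16 h at 37 C; caspase-3/7 activity read by Caspase-Glo luminescence after 20 min at room temperature. Normalized to DMSO and 100 uM tamoxifen; AC50 from Hill fits.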

[8] = Cellular Toxicity (caspase-3) HUV-EC-C (AID 656); settings: HUV-EC-C cells, caspase-3 activation (apoptosis), vehicle = 0, 100 µM tamoxifen = 100%; series mostly up to 92.2 µM
Method in brief: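 HUV-EC-C cells (1000/well) in complete medium, compound-treated 16 h at 37 °C; caspase-3/7 activity read by Caspase-Glo 3/7 luminescence. Normalized to DMSO (basal) and 100 uM tamoxifen (100%); AC50 from Hill-equation concentration-response fits.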

[9] = Cellular Toxicity (caspase-3) SHSY5Y (AID 657); settings: SH-SY5Y caspase-3 activation, DMSO zero, 10 µM staurosporine = 100%; series mostly up to 91.7 µM
Method in brief: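 SH-SY5Y human neuroblastoma cells, 1500/well, exposed to compound for 16 hours at 37 °C in complete medium. Caspase-3/7 activity read by Caspase-Glo luminescence after 1 hr at room temperature, normalized to DMSO and 10 uM staurosporine; AC50 from Hill fit.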

[10] = Cellular Toxicity (caspase-3) BJ (AID 658); settings: BJ fibroblasts, luminescence, normalized: DMSO 0%, staurosporine 100%; series mostly up to 91.7 µM
Method in brief: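 qHTS, BJ fibroblasts, 1000 cells/well; 5 hr preincubation, 16 hr compound, 37 °C; Caspase-Glo 3/7 reagent, 1 hr RT; luminescence. DMSO = 0%, 10 uM staurosporine = 100%. Hill-equation AC50.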

[11] = Cellular Toxicity (caspase-3) MRC-5 (AID 659); settings: MRC-5 cells, luminescence, normalized: DMSO 0%, 10 µM staurosporine 100%; series mostly up to 91.7 µM
Method in brief: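 MRC-5 fibroblasts, 1500/well; 16 h cpd, 37 °C; Caspase-Glo 3/7, 1 h RT; lumi read. Norm: DMSO = 0%, 10 uM staurosporine = 100%. Hill-fit AC50 from qHTS conc-response.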

[12] = Cellular Toxicity (caspase-3) Mesangial (AID 660); settings: mesangial cells, normalized: DMSO 0%, 100 µM tamoxifen 100%; series mostly up to 91.7 µM;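 further: cells exposed to compound for 16 h before the caspase read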
Method in brief: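 Caspase 3/7 activation measured by Caspase-Glo 3/7 luminescence (20 min, room temperature) following 16 h exposure of mesangial cells (1000/well); AC50 from Hill-equation fit, normalized to DMSO and 100 uM tamoxifen.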

[13] = Cellular Toxicity (caspase-3) SK-N-SH (AID 661); settings: SK-N-SH caspase-3 activation, qHTS, DMSO as zero, staurosporine as full; series mostly up to 91.7 µM
Method in brief: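 Caspase 3/7 activation was read by luminogenic substrate cleavage after 16 hour treatment of SK-N-SH cells. Signal was scaled between DMSO and 10 uM staurosporine, and concentration-response data were fitted with the Hill equation for AC50.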

[14] = Cellular Toxicity (caspase-3) H-4-II-E (AID 663); settings: H-4-II-E rat hepatoma, scaled: DMSO 0%, 100 µM tamoxifen 100%; series mostly up to 92.2 µM;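 further: cells exposed to compound for 16 hr before readout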
Method in brief: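 H-4-II-E rat hepatoma, 1500 cells/well, 5 hr settle at 37 °C; compound 16 hr, 37 °C, complete medium; Caspase-Glo 3/7, 20 min RT; luminescence. DMSO = 0%, 100 uM tamoxifen = 100%; Hill-equation AC50.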

[15] = Cellular Toxicity (caspase-3) Renal Proximal Tubule (AID 667); settings: renal proximal tubule cells; at 91.7 µM (top of the series), primary cells freshly taken from rat, solvent-only wells 0%, staurosporine 100% unless noted;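 further: cells exposed to compound for 16 hours at 37 °C before detection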
Method in brief: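 Freshly isolated primary rat kidney proximal tubule cells, 1000/well, treated 16 hr at 37 °C, then Caspase-Glo 3/7 luminescence after 1 hr. Normalized to DMSO and 10 uM staurosporine; AC50 from Hill fit.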

[16] = qHTS Assay for Identification of Small Molecule Inducers of Hypoxia Response (AID 2120; active means well fitted curve in the direction sought with a large enough effect in the signal ratio, with a control signal flat, not every such curve was filed as active; the % refers to the signal ratio); settings: hypoxia response reporter cells, beta-lactamase ratio readout; series mostly up to 104 µM
Method in brief: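 Reporter induction read as the CCF4 blue/green (460nm/530nm) emission ratio after 2.5 h dye loading at room temperature. ME-180 HRE-beta-lactamase cells received titrated compounds for 17 h at 37 degrees Celsius; AC50 values derived.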

[17] = qHTS assay for small molecule agonists of retinoid X receptor alpha signaling (AID 588544); settings: HEK293T RXRa-UAS-bla, beta-lactamase reporter, 18 h; 530 nm emission
[18] = qHTS assay for small molecule agonists of the antioxidant response element (ARE) signaling pathway measured by Nrf2-dependant transcriptional activity - cell viability counter screen (AID 720653; active means well fitted curve in the direction sought with a large enough effect in the repeat runs; an effect the other way counts as inactive or inconclusive); settings: ARE-bla HepG2 viability, CellTiter-Glo ATP luminescence, 16 h; stronger effect = lower value
Method in brief: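 ARE-bla HepG2 cells treated with compounds for 16 h at 37C; this counter screen measures viability as intracellular ATP by CellTiter-Glo luminescence after 30 min at room temperature.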

[19] = qHTS assay for cell viability of HEK293 cells (AID 743288); settings: ATP luminescence (CellTiter-Glo), 18 h; max response: stronger effect = lower value; further: nearly all actives have a fitted effect of over 50% in size
Method in brief: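 Steps: plate 2,000 parental HEK293 cells per well; incubate ≥5 h, 37 C; add compounds in DMSO; incubate 18 h, 37 C; add CellTiter-Glo; wait 30 min at room temperature; read luminescence.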

[20] = qHTS assay for cell viability of the p53RE-bla HCT-116 cell line (AID 743292); settings: p53RE-bla HCT-116 viability, ATP luminescence, 16 h; series mostly up to 95 µM; further: nearly all actives have a fitted effect of over 55% in size
Method in brief: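 CellSensor p53RE-bla HCT-116 cells (4,000/well) pre-incubated 5 h at 37 C, then exposed to compounds in DMSO for 16 h at 37 C. Viability read as ATP content by CellTiter-Glo luminescence after 30 min at room temperature.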

SMILES	Potency [1]	Potency [2]	Potency [3]	outcome [4]	activity change, negative = cytotoxicity [5]	outcome [6]	caspase-3 activation [7]	outcome [8]	outcome [9]	outcome [10]	outcome [11]	outcome [12]	outcome [13]	outcome [14]	caspase-3 activation [15]	outcome [16]	max response [17]	max response [18]	max response [19]	Potency [20]
C[N+](C)(C)Cc1ccccc1	> 92 µM (inactive)	> 92 µM (inactive)	> 92 µM (inactive)	inactive	0.397% [at 91.7 µM] (inactive)	inactive	0.448% (inactive)	inactive	inactive	inactive	inactive	inactive	inactive	inactive	4.55% [at 91.7 µM] (inactive)	inactive	3.34% and -11.4%	-0.49% (inactive) and -11.3% (inactive)	3.84% (inactive) and -11.6% (inactive)	inactive
c1nc[nH]n1	> 92 µM (inactive)	> 92 µM (inactive)	> 92 µM (inactive)	inactive	-1.05% (inactive)	inactive	0.542% (inactive)	inactive	inactive	inactive	inactive	inactive	inactive	inactive	6.18% (inactive)	inactive	-16.7%	12.8% (inactive)	-0.284% (inactive)	inactive
Nc1ccccc1Cl	> 92 µM (inactive)	> 92 µM (inactive)	> 92 µM (inactive)	inactive	6.03% (inactive)	inactive	-0.675% (inactive)	inactive	inactive	inactive	inactive	inactive	inactive	inactive	2.73% (inactive)	inactive	-4.32%	8.24% (inactive)	-8.45% (inactive)	inactive
C1CCC2CCCCC2C1 (stereo not given)	> 92 µM (inactive)	> 92 µM (inactive)	> 92 µM (inactive)	inactive	-9.71% (inactive)	inactive	1.3% (inactive)	inactive	inactive	inactive	inactive	inactive	inactive	inactive	-7.58% (inactive)	inactive	-13.4%	2.05% (inactive)	0.933% (inactive)	inactive
CCN(CC)c1ccccc1	> 92 µM (inactive)	> 92 µM (inactive)	> 92 µM (inactive)	inactive	-4.65% (inactive)	inactive	-0.552% (inactive)	inactive	inactive	inactive	inactive	inactive	inactive	inactive	2.98% (inactive)	inactive	-1.24%	7.99% (inactive)	-9.99% (inactive)	inactive

Source: PubChem BioAssay (NCATS)
